# Source: the supplement of paper PMC10849652
# The full data set covers some 7,900 targets. This sample favours those with a hit. About 0.6% of all pairs of compound and target were hits. Values without a mark were called inactive.
# Key:
# Experiment in all cases: log2 fold change, soluble protein after heating vs DMSO (PISA); higher = thermal stabilisation; K562 cells, 10 uM, 30 min; active = over 0.2 and 3.5 SD of the protein, either way, in both replicates (recomputed)
# [1] = compound: CS(=O)(=O)c1ccc(-c2cnc(N)c(C(=O)Nc3ccccc3)n2)cc1
# Summary of the method: (§1)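 K562 cells at 2×10^6 cells/mL were exposed to 10 μM compound for 30 min, then aliquots were heated for 3 min across 48°C-58°C, pooled, and extracted in PBS containing 0.5% NP-40 at 4°C. The supernatant after 21,000xg for 90 min was taken as soluble protein and measured by TMTpro 16plex LC-MS/MS with channel sums equalised. Thermal stability is reported relative to control samples, with values from duplicates. Fold changes are given on a log2 scale.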
# crizotinib = compound: C[C@@H](Oc1cc(-c2cnn(C3CCNCC3)c2)cnc1N)c1c(Cl)ccc(F)c1Cl [crizotinib]
# Summary of the method: as §1
# [2] = compound: C[C@@H]1COCCN1C2=NC(=NC(=C2)C3(CC3)S(=O)(=O)C)C4=C5C=CNC5=CC=C4
# Summary of the method: as §1
# [3] = compound: C[C@H](C1=CC=C(C=C1)C(=O)NC2=C3C=CNC3=NC=C2)N
# Summary of the method: as §1
# duvelisib = compound: C[C@H](Nc1ncnc2nc[nH]c12)c1cc2cccc(Cl)c2c(=O)n1-c1ccccc1 [duvelisib]
# Summary of the method: as §1
# gandotinib = compound: Cc1cc(Nc2cc(CN3CCOCC3)c3nc(C)c(Cc4ccc(Cl)cc4F)n3n2)n[nH]1 [gandotinib]
# Summary of the method: as §1
# tozasertib = compound: Cc1cc(Nc2cc(N3CCN(C)CC3)nc(Sc3ccc(NC(=O)C4CC4)cc3)n2)n[nH]1 [tozasertib]
# Summary of the method: as §1
# [4] = compound: Cc1cc(SCc2sc(-c3ccc(C(F)(F)F)cc3)nc2C)ccc1OCC(=O)O
# Summary of the method: as §1
# doramapimod = compound: Cc1ccc(-n2nc(C(C)(C)C)cc2NC(=O)Nc2ccc(OCCN3CCOCC3)c3ccccc23)cc1 [doramapimod]
# Summary of the method: as §1
# ispinesib = compound: Cc1ccc(C(=O)N(CCCN)[C@@H](c2nc3cc(Cl)ccc3c(=O)n2Cc2ccccc2)C(C)C)cc1 [ispinesib]
# Summary of the method: as §1
# Sequence of UniProt O14929 (O14929 whole entry, looked up): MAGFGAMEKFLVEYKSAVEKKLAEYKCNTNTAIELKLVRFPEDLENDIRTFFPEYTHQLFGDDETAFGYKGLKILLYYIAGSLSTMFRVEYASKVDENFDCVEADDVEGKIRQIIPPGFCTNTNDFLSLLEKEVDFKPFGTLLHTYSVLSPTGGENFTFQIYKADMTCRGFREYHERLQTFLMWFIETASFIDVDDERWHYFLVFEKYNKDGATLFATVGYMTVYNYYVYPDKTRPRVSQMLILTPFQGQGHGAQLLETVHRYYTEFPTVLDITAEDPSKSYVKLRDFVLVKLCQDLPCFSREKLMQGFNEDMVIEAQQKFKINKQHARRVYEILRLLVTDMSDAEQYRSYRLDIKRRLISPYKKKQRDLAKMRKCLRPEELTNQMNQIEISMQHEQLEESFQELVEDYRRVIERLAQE
# Sequence of UniProt P06865 (P06865 whole entry, looked up): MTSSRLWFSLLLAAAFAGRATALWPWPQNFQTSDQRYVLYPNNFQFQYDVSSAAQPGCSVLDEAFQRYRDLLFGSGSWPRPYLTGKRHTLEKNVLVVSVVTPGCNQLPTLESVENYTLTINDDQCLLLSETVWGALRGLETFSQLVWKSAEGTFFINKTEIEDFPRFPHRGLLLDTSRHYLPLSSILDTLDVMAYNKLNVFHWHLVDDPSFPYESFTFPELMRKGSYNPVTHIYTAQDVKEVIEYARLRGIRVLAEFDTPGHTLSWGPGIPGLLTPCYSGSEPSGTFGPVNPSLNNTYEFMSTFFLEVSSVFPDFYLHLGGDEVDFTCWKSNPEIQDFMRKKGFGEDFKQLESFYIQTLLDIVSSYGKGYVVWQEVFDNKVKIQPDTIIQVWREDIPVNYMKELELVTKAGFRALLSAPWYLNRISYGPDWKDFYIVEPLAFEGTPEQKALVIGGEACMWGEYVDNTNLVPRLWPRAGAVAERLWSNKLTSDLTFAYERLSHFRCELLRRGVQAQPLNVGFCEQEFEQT
# Sequence of UniProt Q9P2D3 (Q9P2D3 whole entry, looked up): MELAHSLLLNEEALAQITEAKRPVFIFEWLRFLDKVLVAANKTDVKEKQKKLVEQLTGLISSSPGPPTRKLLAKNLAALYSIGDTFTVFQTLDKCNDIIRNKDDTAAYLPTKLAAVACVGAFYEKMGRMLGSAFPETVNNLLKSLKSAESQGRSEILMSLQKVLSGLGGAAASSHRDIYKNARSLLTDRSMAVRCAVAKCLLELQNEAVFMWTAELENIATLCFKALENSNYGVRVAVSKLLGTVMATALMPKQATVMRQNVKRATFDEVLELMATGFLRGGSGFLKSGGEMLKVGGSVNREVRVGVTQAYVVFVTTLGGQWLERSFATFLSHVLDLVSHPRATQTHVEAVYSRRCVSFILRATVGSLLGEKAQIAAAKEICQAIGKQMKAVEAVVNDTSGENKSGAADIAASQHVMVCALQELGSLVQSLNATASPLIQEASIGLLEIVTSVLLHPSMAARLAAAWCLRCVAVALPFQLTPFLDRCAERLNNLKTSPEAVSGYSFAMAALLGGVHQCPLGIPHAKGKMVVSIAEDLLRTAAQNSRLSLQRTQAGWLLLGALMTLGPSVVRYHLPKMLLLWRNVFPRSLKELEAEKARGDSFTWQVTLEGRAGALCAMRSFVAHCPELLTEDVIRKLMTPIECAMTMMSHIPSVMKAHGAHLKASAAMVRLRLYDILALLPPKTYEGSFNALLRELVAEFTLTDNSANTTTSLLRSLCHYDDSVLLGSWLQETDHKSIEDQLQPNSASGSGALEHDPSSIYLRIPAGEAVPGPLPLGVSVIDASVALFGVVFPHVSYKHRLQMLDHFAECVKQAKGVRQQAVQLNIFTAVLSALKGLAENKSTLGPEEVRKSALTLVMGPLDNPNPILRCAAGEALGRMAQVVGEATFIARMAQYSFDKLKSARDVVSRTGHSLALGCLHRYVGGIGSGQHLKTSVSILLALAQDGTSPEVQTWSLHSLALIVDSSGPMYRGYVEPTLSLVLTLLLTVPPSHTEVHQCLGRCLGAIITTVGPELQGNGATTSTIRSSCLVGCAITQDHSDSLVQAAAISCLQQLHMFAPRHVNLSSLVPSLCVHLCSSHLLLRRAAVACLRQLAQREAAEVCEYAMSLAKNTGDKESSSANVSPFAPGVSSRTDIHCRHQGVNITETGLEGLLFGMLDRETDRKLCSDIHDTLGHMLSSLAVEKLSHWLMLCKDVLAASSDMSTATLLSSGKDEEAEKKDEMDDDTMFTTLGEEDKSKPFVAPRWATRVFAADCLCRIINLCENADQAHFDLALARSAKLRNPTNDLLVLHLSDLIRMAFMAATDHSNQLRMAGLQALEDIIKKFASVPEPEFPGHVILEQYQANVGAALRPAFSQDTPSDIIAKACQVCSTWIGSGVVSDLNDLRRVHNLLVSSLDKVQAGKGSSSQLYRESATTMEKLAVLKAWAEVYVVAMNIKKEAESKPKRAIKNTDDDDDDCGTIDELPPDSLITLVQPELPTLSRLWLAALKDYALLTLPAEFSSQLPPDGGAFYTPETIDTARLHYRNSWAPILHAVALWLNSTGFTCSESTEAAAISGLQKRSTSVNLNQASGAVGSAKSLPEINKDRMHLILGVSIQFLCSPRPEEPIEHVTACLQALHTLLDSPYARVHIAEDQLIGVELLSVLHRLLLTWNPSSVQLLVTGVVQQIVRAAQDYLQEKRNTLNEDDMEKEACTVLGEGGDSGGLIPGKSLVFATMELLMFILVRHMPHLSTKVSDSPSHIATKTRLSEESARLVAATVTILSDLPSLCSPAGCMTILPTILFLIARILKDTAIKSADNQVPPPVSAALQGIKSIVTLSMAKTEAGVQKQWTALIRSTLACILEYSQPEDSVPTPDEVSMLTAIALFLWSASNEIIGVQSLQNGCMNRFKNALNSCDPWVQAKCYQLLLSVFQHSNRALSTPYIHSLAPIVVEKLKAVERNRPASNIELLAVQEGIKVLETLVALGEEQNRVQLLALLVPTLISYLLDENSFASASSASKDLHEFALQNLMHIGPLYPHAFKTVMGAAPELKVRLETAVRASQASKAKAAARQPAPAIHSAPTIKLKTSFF
# Sequence of UniProt P23434 (P23434 whole entry, looked up): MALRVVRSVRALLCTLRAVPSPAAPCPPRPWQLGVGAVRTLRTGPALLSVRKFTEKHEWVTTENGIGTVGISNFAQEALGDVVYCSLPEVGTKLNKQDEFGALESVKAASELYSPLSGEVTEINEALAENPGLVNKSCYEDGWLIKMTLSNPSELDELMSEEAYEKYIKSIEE
# Sequence of UniProt P09211 (P09211 whole entry, looked up): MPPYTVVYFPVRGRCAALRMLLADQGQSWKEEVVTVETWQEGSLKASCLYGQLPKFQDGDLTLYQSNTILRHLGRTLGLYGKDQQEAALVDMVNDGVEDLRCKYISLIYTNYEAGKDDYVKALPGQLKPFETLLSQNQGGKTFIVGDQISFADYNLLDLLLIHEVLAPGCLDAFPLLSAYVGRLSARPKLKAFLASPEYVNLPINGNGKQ
# Sequence of UniProt Q12894 (Q12894 whole entry, looked up): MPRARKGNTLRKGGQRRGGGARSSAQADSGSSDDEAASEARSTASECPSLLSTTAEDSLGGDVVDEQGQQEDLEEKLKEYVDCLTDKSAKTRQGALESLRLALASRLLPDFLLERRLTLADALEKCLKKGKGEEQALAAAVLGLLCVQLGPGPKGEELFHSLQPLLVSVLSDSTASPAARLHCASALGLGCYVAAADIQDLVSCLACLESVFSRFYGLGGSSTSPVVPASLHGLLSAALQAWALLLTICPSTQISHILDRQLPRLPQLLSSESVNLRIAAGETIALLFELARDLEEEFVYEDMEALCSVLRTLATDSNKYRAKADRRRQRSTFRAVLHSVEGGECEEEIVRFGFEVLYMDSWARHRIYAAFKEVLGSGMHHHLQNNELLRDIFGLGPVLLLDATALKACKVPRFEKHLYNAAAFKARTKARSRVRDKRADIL
# Sequence of UniProt Q00688 (Q00688 whole entry, looked up): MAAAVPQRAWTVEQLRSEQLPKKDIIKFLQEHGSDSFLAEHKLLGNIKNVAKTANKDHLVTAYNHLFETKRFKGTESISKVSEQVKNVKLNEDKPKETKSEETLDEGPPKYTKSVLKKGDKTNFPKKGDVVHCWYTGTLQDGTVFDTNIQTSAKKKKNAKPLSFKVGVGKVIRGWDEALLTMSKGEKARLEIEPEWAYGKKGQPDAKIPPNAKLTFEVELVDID
# Sequence of UniProt Q13547 (Q13547 whole entry, looked up): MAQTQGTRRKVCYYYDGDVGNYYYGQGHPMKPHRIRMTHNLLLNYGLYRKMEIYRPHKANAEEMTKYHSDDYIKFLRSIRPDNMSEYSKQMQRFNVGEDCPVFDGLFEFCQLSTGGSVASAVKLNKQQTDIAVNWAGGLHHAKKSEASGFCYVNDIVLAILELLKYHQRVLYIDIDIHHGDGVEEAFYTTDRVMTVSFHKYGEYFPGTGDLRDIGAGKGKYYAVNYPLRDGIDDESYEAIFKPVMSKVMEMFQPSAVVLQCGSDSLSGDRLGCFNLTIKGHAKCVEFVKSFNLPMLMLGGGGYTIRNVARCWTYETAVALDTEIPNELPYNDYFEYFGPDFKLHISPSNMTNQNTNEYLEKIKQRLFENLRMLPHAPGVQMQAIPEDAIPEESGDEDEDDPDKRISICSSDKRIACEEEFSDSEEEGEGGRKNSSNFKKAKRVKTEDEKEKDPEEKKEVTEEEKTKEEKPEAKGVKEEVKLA
# Sequence of UniProt Q9Y248 (Q9Y248 whole entry, looked up): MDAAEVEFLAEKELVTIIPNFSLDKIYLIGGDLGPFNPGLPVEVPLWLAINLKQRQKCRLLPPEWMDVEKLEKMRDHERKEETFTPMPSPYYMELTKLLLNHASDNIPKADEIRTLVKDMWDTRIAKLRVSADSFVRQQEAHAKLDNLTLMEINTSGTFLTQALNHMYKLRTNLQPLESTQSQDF
# Sequence of UniProt Q9H0R8 (Q9H0R8 whole entry, looked up): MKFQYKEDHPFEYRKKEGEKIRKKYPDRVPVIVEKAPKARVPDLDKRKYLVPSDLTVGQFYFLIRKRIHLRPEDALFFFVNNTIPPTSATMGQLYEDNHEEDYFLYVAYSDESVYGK
# Sequence of UniProt P52657 (P52657 whole entry, looked up): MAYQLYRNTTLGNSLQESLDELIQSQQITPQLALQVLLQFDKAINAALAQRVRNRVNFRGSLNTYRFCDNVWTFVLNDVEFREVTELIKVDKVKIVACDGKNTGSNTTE
Target,log2 fold change [1],log2 fold change (crizotinib),log2 fold change [2],log2 fold change [3],log2 fold change (duvelisib),log2 fold change (gandotinib),log2 fold change (tozasertib),log2 fold change [4],log2 fold change (doramapimod),log2 fold change (ispinesib)
GCSH (UniProt P23434),-0.009,0.073,0.005,-0.022,-0.014,0.043,0.07,0.026,0.032,-0.057
HHEX (UniProt Q03014),-0.014,-0.027,-0.104,0.49,-0.072,-0.042,-0.019,0.021,0.05,-0.128
HADHA (UniProt P40939),-0.058,0.079,0.068,-0.017,0.201,0.086,-0.154,0.154,0.176,0.171
FKBP3 (UniProt Q00688),-0.02,0.017,0.074,-0.076,0.016,-0.024,0.004,-0.006,0,0.019
GOLGB1 isoform 2 (UniProt Q14789),-0.135,-0.012,-0.314 (active),0.19,0.004,-0.031,0.211,-0.025,0.056,0.012
FOXO3 (UniProt O43524),-0.028,-0.423 (active),-0.444,0.013,-0.354,-0.061,-0.095,0.16,0.005,-0.095
FUCA1 (UniProt P04066),0.019,-0.079,0.031,-0.049,0.007,0,-0.007,-0.044,0.021,-0.007
HRAS (UniProt P01112),-0.064,0.18,-0.129,-0.057,-0.025,0.068,-0.149,-0.077,-0.032,0.22
HNRNPUL2 (UniProt Q1KMD3),-0.092,-0.033,-0.05,0.123,-0.096,-0.005,-0.058,0.015,0.041,0.004
FUBP3 (UniProt Q96I24),-0.076,-0.046,-0.083,0.065,-0.002,-0.106,-0.028,0.013,-0.025,-0.049
GTF2A2 (UniProt P52657),0.022,0.11,0.102,0.015,0.067,-0.005,0.031,-0.076,-0.034,0.023
HIKESHI (UniProt Q53FT3),-0.007,0.067,0.182,-0.023,0.101,-0.033,0.023,-0.021,-0.013,0.192
GSK3B isoform 2 (UniProt P49841),0.09,-0.053,-0.032,-0.143,-0.015,-0.108,-0.043,0.015,-0.013,0.059
HDHD2 (UniProt Q9H0R4),-0.11,-0.031,-0.01,0.001,-0.019,0,-0.039,-0.023,-0.081,0.004
HEXA (UniProt P06865),0.016,-0.785 (active),0.02,-0.015,0.049,0.015,0.002,-0.02,-0.016,-0.124
FBXO7 (UniProt Q9Y3I1),0.038,0.041,0.061,-0.023,0.015,-0.194,-0.018,0.083,-0.029,0.098
GATD1 (UniProt Q8NB37),-0.026,0.023,-0.256,0.012,0.124,0.052,-0.075,0.033,0.163,-0.005
GTF2E2 (UniProt P29084),0.037,0.012,-0.029,-0.002,0.051,-0.03,0.02,0.071,-0.025,-0.01
HEATR5B (UniProt Q9P2D3),0.055,-0.058,-0.11,0.103,-0.026,-0.039,-0.019,0.036,-0.015,-0.021
H2AZ1 (UniProt P0C0S5),-0.027,-0.062,-0.47,0.345,-0.09,-0.006,-0.146,-0.084,0.178,-0.147
HAT1 (UniProt O14929),-0.011,0.013,0.007,-0.225,-0.031,0.019,0.024,0.033,-0.04,0.135
GABARAPL1 isoform 2 (UniProt Q9H0R8),0.105,-0.344 (active),0.048,-0.045,0.057,0.078,-0.008,0.026,-0.034,-0.315 (active)
HDAC1 (UniProt Q13547),0.011,0.084,0.001,0.115,0.045,-0.02,-0.033,0.06,-0.018,0.038
GAGE12F (UniProt P0CL80),0.019,0.034,0.092,0.081,0.039,0.072,0.006,0.03,0.043,0.009
GSTP1 (UniProt P09211),0.023,0.038,0.033,-0.067,0.037,-0.005,-0.008,0,-0.019,0.058
FDFT1 (UniProt P37268),-0.009,0.105,-0.032,-0.065,0.32 (active),0.061,-0.032,0.174,0.02,0.077
GINS2 (UniProt Q9Y248),-0.066,-0.036,-0.046,-0.15,0.164,0.004,0.145,0.247,0.026,0.167
HNRNPK isoform 2 (UniProt P61978),-0.01,0.072,0.074,-0.028,0.036,-0.108,-0.021,0.052,-0.064,-0.025
IFRD2 isoform 2 (UniProt Q12894),0.352,-0.047,0.396,-0.035,0.024,0.155,-0.123,-0.059,0.052,0.089
FKBP7 (UniProt Q9Y680),0.052,0.094,0.003,0.114,-0.043,0.114,-0.054,0.005,-0.023,0.044
